Results filed as inconclusive are left out. Unmarked numbers belong to inactive results. The source made the active and inactive calls. Unless noted, calls come from the whole dose curve; as a rule, active = well fitted curve in either direction with a large enough effect (not every such curve was filed as active); inconclusive = small, poorly fitted or top-dose-only effect, or another doubt; inactive = flat fitted curve, though single readings scatter.
Tests used:
[1] = AP1 Signaling Pathway (AID 357);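 note: ME-180 reporter cells stimulated with EGF at its EC50 level; % is set by controls: 0 for no effect and ±100 for the full control effect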
Method in brief: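 AP-1-bla ME-180 cells, Opti-MEM + 0.5% dialyzed FBS, plated overnight 37 °C. Cpd titration + EC50 EGF, 5 h 37 °C. CCF4 2.5 h RT; ex 405, em 460/530 ratio → %activity, AC50.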

[2] = NFAT Signaling Pathway (AID 444); settings: Jurkat NFAT-bla M1, carbachol, beta-lactamase ratio, 5 h;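 note: carbachol stimulus at about its EC50 of 1 µM final; % is set by controls: 0 for no effect and ±100 for the full control effect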
Method in brief: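 Read-out: CCF4 FRET ratio (460 nm/530 nm) after 1 h RT dye loading, used for %activity and AC50 from titration series. Cells: Jurkat NFAT-β-lactamase/M1 line, treated with compound plus 1 uM carbachol for 5 h, 37 °C.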

[3] = molecular target: Cytochrome P450 1A2 (Homo sapiens) (UniProt P05177); assay: p450-cyp1a2 (AID 410; calls by dose curve; note: potency is the fitted concentration of half-maximal effect;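 for activity change, negative = inhibition: -100% = full effect of reference inhibitor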)
Cytochrome P450 1A2 (Homo sapiens), sequence (P05177 whole entry, looked up): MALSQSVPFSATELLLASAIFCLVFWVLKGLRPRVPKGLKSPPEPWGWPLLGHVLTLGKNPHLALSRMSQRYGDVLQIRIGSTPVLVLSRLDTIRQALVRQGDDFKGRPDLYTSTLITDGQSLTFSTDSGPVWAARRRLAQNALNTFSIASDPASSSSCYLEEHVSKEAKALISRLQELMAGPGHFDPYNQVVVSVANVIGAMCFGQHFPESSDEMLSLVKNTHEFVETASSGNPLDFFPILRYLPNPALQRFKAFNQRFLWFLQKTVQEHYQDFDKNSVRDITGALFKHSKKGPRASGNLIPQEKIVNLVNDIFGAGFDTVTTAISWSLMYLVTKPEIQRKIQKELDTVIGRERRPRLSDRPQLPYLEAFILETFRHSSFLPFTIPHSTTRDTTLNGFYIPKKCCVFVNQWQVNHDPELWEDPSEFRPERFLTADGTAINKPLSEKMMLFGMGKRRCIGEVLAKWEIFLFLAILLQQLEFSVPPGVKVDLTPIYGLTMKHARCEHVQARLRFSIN
Method in brief: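 Luminescent demethylation readout: Luciferin-ME (100uM, equal to Km) turned over by 20nM CYP1A2 for 60 min at room temperature after NADPH regeneration addition, following 10 min compound preincubation. Normalization used 57 uM furafylline as full inhibition.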

[4] = Cell Viability - BJ (AID 421; calls by dose curve;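 note: potency is the fitted concentration of half-maximal effect; cells exposed to compound for 40 hours at 37 °C before readout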); settings: BJ fibroblast viability, qHTS
Method in brief: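 Cytotoxicity as drop in intracellular ATP (CellTiter-Glo, 20 min RT) after 40 hr compound exposure of BJ fibroblasts at 37 °C. Titrations scaled between DMSO and 100 uM tamoxifen, Hill-fitted for AC50.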

[5] = Cell Viability - Jurkat (AID 426;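 active = dose-dependent loss of cell ATP signal giving a full or clear fitted curve, ranked by lower potency value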;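 note: potency is the fitted concentration of half-maximal effect; cells exposed to compound for 40 hours at 37 °C before ATP read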); settings: qHTS
Method in brief: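 Cytotoxicity taken as drop in cellular ATP (CellTiter-Glo luminescence, 20 min room temperature) after 40 hr, 37C treatment of 5000 Jurkat Clone E6-1 cells per well; concentration-response fitted with Hill equation for AC50.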

[6] = Cell Viability - Hek293 (AID 427;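 active = compounds whose dose-response curve shows a full or clear partial loss of cell viability, called from curve shape rather than a numeric limit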;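 note: potency is the fitted concentration of half-maximal effect; cells exposed to compound for 40 hours at 37 °C before reading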); settings: qHTS
Method in brief: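 Luminescent ATP content (CellTiter-Glo, 20 min at room temperature) was measured after a 40 hr, 37 °C compound exposure of HEK293 cells. AC50 values came from Hill-equation fits of qHTS concentration-response data normalized to DMSO and 100 uM tamoxifen.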

[7] = Cell Viability - HepG2 (AID 433; calls by dose curve;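 note: potency is the fitted concentration of half-maximal effect; cells exposed to compound for 40 hours; potency for ATP loss meaning cytotoxicity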); settings: qHTS
Method in brief: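 ATP luminescence (CellTiter-Glo) after 40 h compound exposure, 37 °C, HepG2, 1500 cells/well, complete medium. Normalized: DMSO = basal, 100 uM tamoxifen = 100% inhibition. AC50 via standard Hill equation.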

[8] = Cell Viability - MRC5 (AID 434; calls by dose curve;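 note: potency is the fitted concentration of half-maximal effect; cells exposed to compound for 40 hours at 37 °C; potency reflects cytotoxicity seen as loss of intracellular ATP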); settings: MRC5 lung fibroblast viability, qHTS
Method in brief: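 AC50 values come from Hill-equation fits of intracellular ATP loss, measured by CellTiter-Glo luminescence. Normal lung fibroblasts (MRC5) had 40 hr compound treatment at 37 C, normalized between DMSO and 100 uM tamoxifen.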

[9] = Cell Viability - SK-N-SH (AID 435; calls by dose curve; note: potency is the fitted concentration of half-maximal effect); settings: SK-N-SH neuroblastoma cell viability qHTS
Method in brief: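 CellTiter-Glo ATP luminescence, 20 min RT read; cells pre-plated 5 hr, compound 40 hr at 37 °C, 1500 cells/well, complete medium. Normalized DMSO = 0, 100 uM tamoxifen = 100% inhibition; Hill-fit AC50.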

[10] = at 38 µM (top of the series) unless noted

NC(=O)CI
outcome [1]: inactive
activity change, negative = inhibition [2, 10]: 6.62%

c1ccc2cc(CC3=NCCN3)ccc2c1
outcome [1]: inactive
activity change, negative = inhibition [2, 10]: -0.608%

O=[N+]([O-])c1cc(O)c(O)c([N+](=O)[O-])c1
outcome [1]: inactive
activity change, negative = inhibition [2, 10]: 3.02%

O=S1(=O)N(CCN2CC=C(c3c[nH]c4cc(F)ccc34)CC2)c2cccc3c2N1CCC3
outcome [1]: inactive
activity change, negative = inhibition [2, 10]: -17.5%

C[N+](C)(C)CCOC(=O)CBr
outcome [1]: inactive
activity change, negative = inhibition [2, 10]: 13.9%

CP(=O)(O)C1=CCNCC1
outcome [1]: inactive
activity change, negative = inhibition [2, 10]: -1.42%

CC(C)[C@@]1(NC(=O)[C@@H]2C[C@@H]3c4cccc5[nH]cc(c45)C[C@H]3N(C)C2)O[C@@]2(O)[C@@H]3CCCN3C(=O)[C@H](Cc3ccccc3)N2C1=O
outcome [1]: inactive
activity change, negative = inhibition [2, 10]: -22.9% [at 17.2 µM]

CN1CCc2cc(O)cc3c2[C@H]1Cc1ccc(O)c(O)c1-3
outcome [1]: inactive
activity change, negative = inhibition [2, 10]: -24.8%

CN(N=O)c1cc(O)ccc1O
outcome [1]: inactive
activity change, negative = inhibition [2, 10]: 0.498%

N#CCCN
outcome [1]: inactive
activity change, negative = inhibition [2, 10]: 7.43%

COc1ccc2[nH]c3c(c2c1)CCNC3
outcome [1]: inactive
Potency [3]: 3.16 µM (active)
activity change, negative = inhibition [2, 10]: 4.34%

NNC(N)=O
outcome [1]: inactive
Potency [4]: > 92 µM
Potency [5]: > 92 µM
Potency [6]: > 92 µM
Potency [7]: > 92 µM
Potency [8]: > 92 µM
Potency [9]: > 92 µM

COc1ccc2[nH]cc(CCN)c2c1
outcome [1]: inactive
activity change, negative = inhibition [2, 10]: -0.77%

CN1CCC(c2c[nH]c3ccc(O)cc23)CC1
outcome [1]: inactive
activity change, negative = inhibition [2, 10]: -5.82%

C[N+](C)(C)CC#CCOC(=O)Nc1cccc(Cl)c1
outcome [1]: inactive
activity change, negative = inhibition [2, 10]: 11.3%

CN1CCc2cccc(Cl)c2CC1
outcome [1]: inactive
activity change, negative = inhibition [2, 10]: 3.59%

NC(=O)COc1c(F)cc(SCCNS(=O)(=O)c2ccccc2)cc1F
outcome [1]: inactive
activity change, negative = inhibition [2, 10]: 20.9%

CC(C)NP(=O)(NC(C)C)OP(=O)(NC(C)C)NC(C)C
outcome [1]: inactive
activity change, negative = inhibition [2, 10]: -0.786%

O=P(O)(O)C(Cl)(Cl)P(=O)(O)O
outcome [1]: inactive
Potency [3]: inactive
activity change, negative = inhibition [2, 10]: 10.1%

c1ccc2c(N3CCNCC3)cccc2c1
outcome [1]: inactive
activity change, negative = inhibition [2, 10]: -26.6%

CCCN(CCC)CCc1c[nH]c2ccc(C(N)=O)cc12
outcome [1]: inactive
activity change, negative = inhibition [2, 10]: -26.6%

O=S(=O)(O)c1cc(O)ccc1O
outcome [1]: inactive
activity change, negative = inhibition [2, 10]: -8.18% [at 17.2 µM]

NC(=O)c1cc(N2CC2)c([N+](=O)[O-])cc1[N+](=O)[O-]
outcome [1]: inactive
Potency [3]: inactive
activity change, negative = inhibition [2, 10]: 1.65%

Clc1ccc(N2C[C@H]3CC[C@@H](C2)N3)nn1
outcome [1]: inactive
activity change, negative = inhibition [2, 10]: -11.9%

OCc1cnc[nH]1
outcome [1]: inactive
activity change, negative = inhibition [2, 10]: 7.81%

NCCc1ccc(S(=O)(=O)F)cc1
outcome [1]: inactive
activity change, negative = inhibition [2, 10]: 2.53%

C[N+]1(C)CCc2cc3c(cc2[C@H]1[C@@H]1OC(=O)c2c1ccc1c2OCO1)OCO3
outcome [1]: inactive
activity change, negative = inhibition [2, 10]: -19.2% [at 17.2 µM]

CC(C)(C)c1cc(C=C(C#N)C#N)cc(C(C)(C)C)c1O
outcome [1]: inactive
activity change, negative = inhibition [2, 10]: -108% (active)

N#CC(C#N)=Cc1cc(O)c(O)c(O)c1
outcome [1]: inactive
activity change, negative = inhibition [2, 10]: -8.53%

CNC(=O)OCC[N+](C)(C)C
outcome [1]: inactive
activity change, negative = inhibition [2, 10]: 3.8%

CC(=O)NBr
outcome [1]: inactive
activity change, negative = inhibition [2, 10]: -0.158%

NC(N)=NOCC[C@H](N)C(=O)O
outcome [1]: inactive
activity change, negative = inhibition ([2]; at 17.2 µM (top of the series)): -0.483%
activity change, negative = inhibition ([2]; at 38 µM (top of the series)): 17%

CCCn1c(=O)c2[nH]c(C3CCCC3)nc2n(CCCOC(=O)c2ccc(S(=O)(=O)F)cc2)c1=O
Potency [3]: inactive

— PubChem BioAssay (NCATS)
